Measured values reported in PubChem BioAssay (NCATS).
Inconclusive results are not listed. Calls of active or inactive are those of the source. Calls follow the shape of the dose curve; as a rule, active = well fitted inhibition curve with a large enough effect; inconclusive = small, poorly fitted or top-dose-only effect; inactive = flat fitted curve, though single readings scatter.

Columns and labels:
Assay in all cases: qHTS profiling for inhibitors of Plasmodium falciparum proliferation (AID 504749); also: nearly all actives have a fitted effect of over 60% in size
Conditions in all cases: P. falciparum in erythrocytes, SYBR Green DNA, 72 h; series mostly up to 28.7 µM
DIV17 = tested on: DIV17
In short: (§1)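 Each compound contacts P. falciparum-infected red blood cells for 72 h at 37 C; lysis buffer (Tris, EDTA, saponin, Triton X, SYBR Green I) is added and fluorescence measured next morning; values normalized to controls.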

DIV30 = tested on: DIV30
In short: as §1

Dd2 = tested on: Dd2
In short: as §1

ECU = tested on: ECU
In short: as §1

FAB9 = tested on: FAB9
In short: as §1

GB4 = tested on: GB4
In short: as §1

HB3 = tested on: HB3
In short: as §1

ICS = tested on: ICS
In short: as §1

JCK = tested on: JCK
In short: as §1

N140 = tested on: N140
In short: as §1

P93_24 = tested on: P93_24
In short: as §1

P94_40 = tested on: P94_40
In short: as §1

PAD = tested on: PAD
In short: as §1

PC15 = tested on: PC15
In short: as §1

PC26 = tested on: PC26
In short: as §1

PC49 = tested on: PC49
In short: as §1

SC27B = tested on: SC27B
In short: as §1

TAB109 = tested on: TAB109
In short: as §1

TAB113 = tested on: TAB113
In short: as §1

TAB165 = tested on: TAB165
In short: as §1

Measured: Potency
Potency is read from the fitted curve at half-maximal effect.

CCN(CC)CCNC(=O)c1cc(Br)c(N)cc1OC
inactive: all assays above

CCCCC(CC)COC(=O)/C=C/c1ccc(OC)cc1 (centres undefined)
inactive: all assays above

CCCCCCCC/C=C\CCCCCCCCN
inactive: all assays above

C[C@@H](O)[C@H]1C(=O)N2C(C(=O)O)=C(S[C@@H]3CN[C@H](CNS(N)(=O)=O)C3)[C@H](C)[C@H]12
inactive: all assays above

COc1ccc(CN(CCN(C)C)c2ncccn2)cc1
active: GB4 9.53 µM | P93_24 7.94 µM
inactive: all other assays above

CCCc1ncc(C[n+]2ccccc2C)c(N)n1
inactive: all assays above

Cc1cccc(C)c1NC(=O)c1ccccc1C(=O)O
inactive: all assays above

c1ccc(CC2=NCCN2)cc1
inactive: all assays above

Cc1ccc(S(=O)(=O)NC(=O)NC2CCCC2)cc1
inactive: all assays above

NC(=S)N/N=C/c1cccnc1
inactive: all assays above

COc1ccc(/C=N/NC(=O)c2ccncc2)cc1OC
inactive: all assays above

OCc1ccccn1
inactive: all assays above

CCCCCCCCCCCCCCCC(=O)O
inactive: all assays above

CC(C)Cc1ccc(CC(=O)O)cc1
inactive: all assays above

CC(C)CCCC(C)N (centres undefined)
inactive: all assays above

COc1cc(C(=O)N2CCCCCCC2)cc(OC)c1OC
inactive: all assays above

COc1cc(C(=O)NCc2ccc(OCCN(C)C)cc2)cc(OC)c1OC
inactive: all assays above

Nc1ccc(C(=O)NCC(=O)O)cc1
inactive: all assays above

O=C(O)Cc1csc(-c2ccc(Cl)cc2)n1
inactive: all assays above

NS(=O)(=O)Cc1noc2ccccc12
inactive: all assays above

Cc1c[nH]c2ccccc12
inactive: all assays above

CC(=O)Oc1ccc(C)cc1
inactive: all assays above

COP(=O)(OC)OC(c1ccc(Cl)cc1)P(=O)(OC)OC (centres undefined)
inactive: all assays above

O=C(Nc1ncc([N+](=O)[O-])s1)c1cccs1
inactive: all assays above

CCOC(=O)[C@H](CCc1ccccc1)N[C@@H](C)C(=O)N1[C@H](C(=O)O)C[C@H]2CCCC[C@@H]21
inactive: all assays above

CCCCCCCCCCCCCC[N+](C)(C)Cc1ccccc1
active: DIV17 4.78 µM | DIV30 6.75 µM | Dd2 10 µM | ECU 7.08 µM | FAB9 5.62 µM | GB4 4.26 µM | HB3 8.91 µM | ICS 2.51 µM | JCK 11.2 µM | N140 8.91 µM | P93_24 7.94 µM | P94_40 6.31 µM | PAD 11.2 µM | PC15 6.31 µM | PC26 5.36 µM | PC49 7.94 µM | SC27B 7.94 µM | TAB109 7.94 µM | TAB113 6.31 µM | TAB165 5.62 µM

NC(=O)n1c(O)c(C(=O)c2cccs2)c2cc(Cl)ccc21
inactive: all assays above

FC(F)(F)C(F)(F)C(F)(F)C(F)(F)C(F)(F)C(F)(F)C(F)(F)C(F)(F)Br
inactive: all assays above

COc1cc(C)nc(-n2nc(C)cc2OC)n1
inactive: all assays above

O=C1C(CCS(=O)c2ccccc2)C(=O)N(c2ccccc2)N1c1ccccc1 (centres undefined)
inactive: all assays above

CCCCC(CC)COC(=O)c1ccc(N(C)C)cc1 (centres undefined)
inactive: all assays above

CC[C@H](c1ccc(O)cc1)[C@@H](CC)c1ccc(O)cc1
inactive: all assays above

O=C1C(=O)c2ccccc2C(O)=C1C1CCC(c2ccc(Cl)cc2)CC1 (centres undefined)
active: DIV17 0.0091 µM | DIV30 0.0051 µM | Dd2 0.0035 µM | ECU 0.0032 µM | FAB9 0.0032 µM | GB4 0.0041 µM | HB3 0.0028 µM | ICS 0.002 µM | JCK 0.0056 µM | N140 0.005 µM | P93_24 0.004 µM | P94_40 0.0071 µM | PAD 0.0045 µM | PC15 0.0045 µM | PC26 0.0057 µM | PC49 0.005 µM | SC27B 0.0007 µM | TAB109 0.0025 µM | TAB113 0.002 µM | TAB165 0.01 µM

CCCCCCCCCCCCSCCOCCO
inactive: all assays above

Cc1ccc(O)c([C@H](CCN(C(C)C)C(C)C)c2ccccc2)c1
active: DIV17 1.2 µM | DIV30 6.01 µM | Dd2 2.51 µM | ECU 3.98 µM | FAB9 8.91 µM | GB4 1.51 µM | HB3 7.94 µM | ICS 1 µM | JCK 7.94 µM | N140 2 µM | P93_24 4.47 µM | P94_40 2.24 µM | PAD 2.82 µM | PC15 3.16 µM | PC26 4.78 µM | PC49 3.16 µM | SC27B 4.47 µM | TAB109 3.55 µM | TAB113 3.98 µM | TAB165 2.24 µM

CCCCNc1ccc(C(=O)OCCOCCOCCOCCOCCOCCOCCOCCOCCOC)cc1
not listed: TAB165
inactive: all other assays above

CC(=O)Nc1ccc(OCC(O)CNC(C)C)cc1 (centres undefined)
inactive: all assays above

c1ccc(-c2nc[nH]c2-c2ccccc2)cc1
inactive: all assays above

CC(=O)Nc1ccc(OC(=O)c2ccccc2OC(C)=O)cc1
inactive: all assays above

NC(=O)c1ccccc1O
inactive: all assays above

CCOc1ccc(NC(C)=O)cc1
inactive: all assays above

N=C(N)N1CCc2ccccc2C1
inactive: all assays above

C#C[C@]1(O)CC[C@H]2[C@@H]3CCC4=Cc5oncc5C[C@]4(C)[C@H]3CC[C@@]21C
inactive: all assays above

C/C=C/C=N/NC(=O)c1ccncc1
inactive: all assays above

CCCCCCCCCCCCCCCCO
inactive: all assays above

CCOC(=O)c1ccc(N)cc1
inactive: all assays above

COc1ccccc1N1CCN(CCCCNC(=O)c2ccc(-c3ccc(C(C)=O)cc3)cc2)CC1
active: ICS 14.1 µM
inactive: all other assays above

Cc1ccccc1OCC(O)CO (centres undefined)
inactive: all assays above

CCCCNC(=O)NS(=O)(=O)c1ccc(N)cc1
inactive: all assays above

O=C(O)C(Cc1cc(I)c(O)c(I)c1)c1ccccc1 (centres undefined)
inactive: all assays above

Cc1cc(C)cc(OCC2CNC(=O)O2)c1 (centres undefined)
inactive: all assays above

Nc1nc(N)c(-c2ccccc2)s1
inactive: all assays above

CCCCCCCCOc1ccc(C(=O)c2ccccc2)c(O)c1
inactive: all assays above

C[N+]1(CC2COC(c3ccccc3)(C3CCCCC3)O2)CCCCC1 (centres undefined)
active: DIV17 6.01 µM | DIV30 6.75 µM | Dd2 7.08 µM | ECU 4.47 µM | FAB9 3.16 µM | GB4 3.38 µM | HB3 4.47 µM | ICS 4.47 µM | JCK 12.6 µM | N140 11.2 µM | P93_24 6.31 µM | P94_40 4.47 µM | PAD 5.01 µM | PC15 5.62 µM | PC26 4.26 µM | PC49 6.31 µM | SC27B 7.08 µM | TAB109 6.31 µM | TAB113 5.01 µM | TAB165 5.01 µM
